# Data taken from PubChem BioAssay AID651551 (Sanford-Burnham Center for Chemical Genomics, 2012).
# Molecular target: PEG-3 (UniProt Q6IN02)
# Assay: GAPDH versus PEG-3 reporter suppression – cell-based, luminescence, counter-screen for PEG-3 promoter inhibitor project, SAR follow-up (AID 651551)
# Details: HeLa PEG-Prom / GAPDH luciferase reporter, 6 or 24 h, run 2, 6 h; at 99 µM (top of the series)
row,Compound,inhibition % (higher = more inhibition) [%]
1,CCCn1nc(C(=O)Nc2nc(-c3ccncc3)cs2)c2ccccc2c1=O,7.03
2,COc1ccc(Cl)cc1Nc1nc(-c2sc(NC(=O)c3ccccc3)nc2C)cs1,42.5
3,Cc1ccc(Cl)cc1Nc1nc(-c2sc(NC(=O)c3ccco3)nc2C)cs1,37
4,CCn1cc(C(=O)NCc2ccco2)c(=O)c2cc(S(=O)(=O)N3CCCC3)ccc21,-0.291
5,O=C(Nc1nc2ccccc2s1)c1nn(-c2ccccc2)c(=O)c2ccccc12,-4.43
6,Cc1nc(NC(=O)c2ccccc2)sc1-c1csc(Nc2cccc(Cl)c2C)n1,32.8
7,Cc1cc(NC(=O)c2ccccc2C(F)(F)F)n(-c2nc3ccccc3[nH]2)n1,88.2
8,Cc1cc(NC(=O)c2cccc(C)c2C)n(-c2nc3ccccc3[nH]2)n1,16.4
9,COCCCNC(=O)c1ccc(Cn2c(=O)c3ccccc3n(Cc3ccccc3C#N)c2=O)cc1,23.2
10,Cc1cc(NC(=O)c2ccccc2)n(-c2nc3ccccc3n2C)n1,38.3
11,CCn1nc(C(=O)Nc2nc(-c3ccccn3)cs2)c2ccccc2c1=O,39.9
12,COc1ccc(-n2nc(C(=O)NCC(=O)Nc3cc(OC)c(OC)c(OC)c3)c3ccccc3c2=O)cc1OC,9.37
13,COc1ccc(-n2nc(C(=O)NCC(=O)Nc3ccc(OC)c(OC)c3)c3ccccc3c2=O)cc1,13.5
14,CCCn1nc(C(=O)Nc2nc3ccccc3s2)c2ccccc2c1=O,21.8
15,Cc1nc(NC(=O)c2ccccc2)sc1-c1csc(Nc2ccccc2Cl)n1,7.99
16,O=C(Nc1nc(-c2ccccc2)cs1)c1nn(-c2ccccc2)c(=O)c2ccccc12,3.85
17,Cc1nc(NC(=O)c2ccccc2)sc1-c1csc(Nc2ccccc2)n1,5.23
18,Cc1cc(NC(=O)c2ccccc2)n(-c2nc3ccccc3[nH]2)n1,17.6
19,CCCn1nc(C(=O)Nc2nc(-c3ccccn3)cs2)c2ccccc2c1=O,44.6
20,COc1ccccc1Nc1nc(-c2sc(NC(=O)c3ccco3)nc2C)cs1,-0.291
21,Cc1cc(NC(=O)c2ccccc2C)n(-c2nc3ccccc3[nH]2)n1,41.1
22,O=C(Nc1nccs1)c1nn(-c2ccccc2)c(=O)c2ccccc12,28.7
23,COc1ccc(-n2nc(C(=O)NCC(=O)Nc3cccc(OC)c3)c3ccccc3c2=O)cc1,2.47
